# Assay outcomes from PubChem BioAssay.
# FLuc inh: Firefly luciferase inhibition profiling of diverse chemical library using quantitative high-throughput screening | purified P. pyralis luciferase, luminescence, biochemical | actives 2.5% (n = 76,000) | AID 1347043, 2019 | Potency, µM (top dose mostly 115 µM), hits mostly inhibitors | Luciferin 4-monooxygenase (Photinus pyralis), P08659; also: nearly all actives have a fitted effect of over 65% in size
# Target sequence (P08659 whole entry, looked up): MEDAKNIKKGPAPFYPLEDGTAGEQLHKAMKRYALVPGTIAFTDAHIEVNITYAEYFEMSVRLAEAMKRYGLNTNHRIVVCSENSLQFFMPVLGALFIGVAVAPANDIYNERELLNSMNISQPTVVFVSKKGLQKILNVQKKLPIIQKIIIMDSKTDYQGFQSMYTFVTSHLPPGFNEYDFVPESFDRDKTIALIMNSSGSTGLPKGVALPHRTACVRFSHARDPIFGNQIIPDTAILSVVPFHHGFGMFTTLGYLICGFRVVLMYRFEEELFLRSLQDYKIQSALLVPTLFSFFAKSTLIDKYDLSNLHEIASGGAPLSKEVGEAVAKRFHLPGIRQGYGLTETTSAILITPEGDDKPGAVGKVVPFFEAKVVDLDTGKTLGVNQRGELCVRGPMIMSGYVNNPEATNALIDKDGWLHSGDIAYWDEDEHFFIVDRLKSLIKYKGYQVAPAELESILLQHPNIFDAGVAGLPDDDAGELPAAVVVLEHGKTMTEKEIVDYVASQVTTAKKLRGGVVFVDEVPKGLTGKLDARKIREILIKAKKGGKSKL
#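 Biochemical qHTS: compound (6-point titration) added to 10uM D-luciferin plus 10uM ATP in Tris acetate pH 7.5 buffer with Mg, Tween-20 and BSA, then purified enzyme at 10nM; light output imaged.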
# hNpr1 antagonist: Natriuretic polypeptide receptor (hNpr1) antagonism - Primary qHTS; Atrial natriuretic peptide receptor 1 (Homo sapiens), P16066; HEK293 hNpr1 GloSensor cGMP, ANP-stimulated luminescence; Potency, µM (top dose mostly 46.3 µM), for the others: at the top dose activity change, negative = inhibition, usual class: inhibitors; actives 1.6% (n = 76,000); AID 1347048, 2019; calls by dose curve; also: nearly all actives have a fitted effect of over 60% in size
#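 HEK293 cells stably expressing human Npr1 and cGMP GloSensor pGS-40F, loaded 2 h with 2% GloSensor reagent, given compound 30 min at room temperature. Luminescence read before and 20 min after 0.1 nM hNppA.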
# HEK cytotox: Cytotoxic Profiling in HEK 293 Cell Line of Diverse Libraries Using Quantitative High-Throughput Screening | HEK 293 viability, ATP luminescence (CellTiter-Glo), 48-72 h | actives 6.6% (n = 94,000) | Potency, µM (highest dose often 115 µM), for inactives: at the highest dose activity change, negative = cytotoxicity, actives largely listed as inhibitors | AID 1345083, 2018; also: nearly all actives have a fitted effect of over 60% in size
#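 HEK 293 seeded at 250 cells/well receive compound via pintool. After 48 or 72 hr at 37 degree Celsius, 5% CO2 and 95% humidity, CellTiter-Glo is dispensed and luminescence read following 10 min at room temperature.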
# 3T3 cytotox: Cytotoxic Profiling in NIH 3T3 Cell Line of Diverse Libraries Using Quantitative High-Throughput Screening. NIH 3T3 viability, CellTiter-Glo ATP luminescence, 48-72 h. Potency, µM (series often up to 96.7 µM), for inactives: at the highest dose activity change, negative = cytotoxicity, most hits filed as inhibitors. actives 4.3% (n = 94,000). AID 1345082, 2018; also: nearly all actives have a fitted effect of over 55% in size
#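 Mouse fibroblast NIH 3T3 cells, 400 per well, received compound via pintool and were incubated for 48 or 72 hr prior to CellTiter-Glo ATP luminescence measurement.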
# * marks the source's active call; other numbers are inactive results; i = inactive; ? = inconclusive; . = no result shown; [ ] = dose if it differs, or a comment. Shown are actives, neighbours in structure and some others; about 11% of the full set was active somewhere. Unless noted, calls follow the shape of the dose curve; as a rule, active = well fitted curve in the direction sought with a large enough effect; inconclusive = small, poorly fitted or top-dose-only effect, or another doubt; inactive = no such curve, though single readings can be large; an effect the other way counts as inactive or inconclusive. % is scaled to controls: 0 for no effect and ±100 for the full control effect; potency is read from the fitted curve at half-maximal effect.
SMILES,FLuc inh,hNpr1 antagonist,HEK cytotox,3T3 cytotox
CN1CCOc2c(C(=O)NCCc3cnc[nH]3)cc(-c3ccc(N4CCOCC4)cc3)cc21,?,1.4%,?,?
CC(C)(C(=O)NCCC1COc2ccccc2O1)N1CCOCC1 (centres undefined),i,-2.1%,-9.3%,0.4%
CCCN1C(=O)CCc2cc(NC(=O)c3cccc(N(C)C)c3)ccc21,?,-18.7%,?,-26.0%
O=C(CC1CCCN(c2cnn(CC3CC3)c(=O)c2)C1)N1CCN(c2ccccc2)CC1 (centres undefined),i,?,50.1µM*,?
COc1cccc(NC(=O)O[C@@H]2CC[C@]3(C)C(CC[C@@H](O)[C@H]3CC(=O)N3CCCC3)[C@]2(C)CO)c1 (some centres undefined),i,-3.1%,-16.4%,-17.7%
CCOc1ccc(CC(=O)N2CCC3(CC2)N=C(c2ccc(Cl)cc2)NO3)cc1,i,?,?,?
CC(C)CNC(=O)C1CCN(Cc2ccccc2-c2cccnc2)CC1,.,.,?,-36.4%[138 µM]
CN(Cc1ncc[nH]1)c1ccc(-c2nc(CCCc3ccccc3)no2)cn1,?,?,44.7µM*,?
O=C(c1cc(CN2CCOCC2)on1)N1CCC2(CC1)NCCc1c2[nH]c2ccccc12,i,7.8%,31.6µM*,-25.2%
O=C(Cc1ccc(F)cc1)N1CCC2(CC1)CC(N(Cc1ccccc1)C1CC1)CCO2 (centres undefined),i,?,?,?
CN1C(=O)[C@H]2CN(Cc3ccc(C#N)cc3)C[C@H]2C1=O,i,-1.5%,8.1%,i
Cn1ncc2c(C(=O)NCc3cccc(C(F)(F)F)c3)cc(-c3ccsc3)nc21,.,.,28.2µM*,?
COc1ccc(C(=O)N2CCc3nn(Cc4ccccc4)c(=O)n3CC2)cc1F,i,-2.2%,-6.2%,-17.1%
CCn1c2c(c(=O)n1Cc1ccccc1)CCN(Cc1cncc(OC)c1)C2,i,0.9%[70.6 µM],3.7%[172 µM],79.4µM*
O=[N+]([O-])c1cccc(-c2noc([C@@H]3Cc4nc[nH]c4CN3CC3CCCCC3)n2)c1,i,-14.1%[70.6 µM],56.2µM*,70.8µM*
O=C(Nc1ccc(Cl)cc1)N1CCCN(c2ccc3nnc(C4CC4)n3n2)CC1,.,.,-1.6%,-26.0%
Cc1cc(C)c(CNC(=O)c2nc(-c3cccc(O)c3)cc3[nH]ccc23)c(=O)[nH]1,?,3.1%[70.6 µM],79.4µM*,50.1µM*
COc1ccc2nc3n(c2c1)[C@@H](CNC(=O)NC(C)C)COC3,i,-0.7%[70.6 µM],0.5%[172 µM],3.5%[138 µM]
O=C(Cc1c[nH]c2ncc(-c3cccnc3)cc12)NCc1ccccc1,i,?,89.1µM*,35.5µM*
Cc1ccc(CN2CC[C@@H]3[C@H]2C(=O)NC[C@H](CCC(=O)Nc2ccccc2)N3C)cc1,i,2.8%[70.6 µM],?,?
Cc1ccc(Nc2ccnc(N3CCC(NC(=O)c4ccc(Cl)nc4)CC3)n2)cc1,.,.,39.8µM*,39.8µM*
CC1=C[C@@H](CNC(=O)c2cccnc2)[C@H](C(C)C)C[C@H]1CC(=O)N1CCCC1,63.1µM*,-11.9%[70.6 µM],-15.4%[172 µM],-9.9%[138 µM]
CC(C)[C@@H]1CN(C(=O)c2cc(N3CCCCC3)ccc2Cl)C[C@H]1N(C)C,i,-0.2%,39.8µM*,?
O=C1NCCCc2[nH]c(-c3csc(-c4ccccc4)n3)nc21,25.1µM*,-3.6%,?,?
O=C(C1CCCN1C(=O)c1ccccc1F)N1CCC(N2CCCC2=O)CC1 (centres undefined),.,.,-4.9%,-17.3%
O=C(c1ccc(C(F)(F)F)cc1)N1CCC(C(=O)N2CCC(c3ccccc3)CC2)CC1,.,.,44.7µM*,?
CCN1C[C@H]2COc3ccccc3[C@H]2N(C(=O)c2ccc(C)cc2)CCC1=O,.,.,?,-29.8%
CCn1cc(-c2ccc(C)cc2)cc1C(=O)N1CCCN(C)CC1,i,-10.4%,79.4µM*,?
